# Source: PubChem BioAssay AID504913 (The Scripps Research Institute Molecular Screening Center, 2011)
# The list shows a part of the results. Values without a mark were called inactive. Cut-off read from the data, not from the text of the source: active = activation above about 18%; inactive = the rest.
# Test: activation of mu-delta opioid heterodimer signal – cell-based, luminescence, counter-screen for HTR5A agonist project (AID 504913)
# Settings: U2OS counter-screen cells, complementation luminescence, 3 h; at 9.3 µM; active compounds read high
smiles,measurement,value
CCCCCCCCCCCCn1ccc(=N)cc1,activation,2.92%
